From PubChem BioAssay
IDE cell inh: inhibitors of human insulin-degrading enzyme in cells | P14735 | inhibition, % at 5.59 µM | HEK cells, FAbetaB cleavage, fluorescence polarization | AID 434962 | 320,000 tested, 0.41% active;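 active = percent inhibition above the average of all tested compounds plus 3 SD, set per screening campaign, cut at about 16% in these data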;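 also: IDE supplied by intact live HEK cells; FP after avidin binding of uncleaved biotin substrate so inhibition keeps polarization high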
LANA-H2B inh: blocks KSHV LANA binding to histone H2A/H2B | cell-free LANA-H2A/H2B peptide, fluorescence polarization | inhibition, % (test concentration not listed) | 320,000 tested, 0.6% active; in the data active = inhibition mostly above about 10%, no sharp cut-off; inactive = mostly below about 6.7%
HDAC3 inhib: blocks human histone deacetylase 3; recombinant HDAC3, fluorogenic peptide/trypsin coupled, fluorescence; inhibition, % at 8.3 µM; 320,000 tested, 0.15% active; AID 2718; in the data active = inhibition above about 26%, passing the limit was not always enough; inconclusive = no clear call, values can overlap the other calls
Target sequence (O15379 whole entry, looked up): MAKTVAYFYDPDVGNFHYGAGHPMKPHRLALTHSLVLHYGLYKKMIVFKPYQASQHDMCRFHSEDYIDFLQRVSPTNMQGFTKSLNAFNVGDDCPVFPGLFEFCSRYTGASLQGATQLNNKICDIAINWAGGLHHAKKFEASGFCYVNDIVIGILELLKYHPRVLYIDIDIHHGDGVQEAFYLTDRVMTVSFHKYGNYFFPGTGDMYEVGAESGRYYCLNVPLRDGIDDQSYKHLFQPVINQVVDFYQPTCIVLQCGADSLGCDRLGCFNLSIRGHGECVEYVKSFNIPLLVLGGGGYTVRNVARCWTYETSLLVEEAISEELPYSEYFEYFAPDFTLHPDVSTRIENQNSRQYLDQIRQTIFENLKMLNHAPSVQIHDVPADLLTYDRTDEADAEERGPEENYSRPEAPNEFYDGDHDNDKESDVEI
IDE act: activators of human insulin-degrading enzyme in cells | activation, % at 5.96 µM | HEK cells, FAbeta-B cleavage, fluorescence polarization; 0% vehicle, 100% cell-free pure enzyme wells | 340,000 tested, 0.073% active | P14735 | AID 493087;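 active = activation above the mean of all tested compounds plus 3 SD, set per screening campaign, cut at about 17% in these data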
IDE inh confirm: cellular human IDE inhibition, confirmation. shares compounds with IDE cell inh. HEK cells, FAbetaB cleavage, fluorescence polarization. inhibition, % at 5.59 µM. 1,200 tested, 51% active. AID 435028;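 active = mean inhibition across triplicate wells above the cutoff set by the earlier primary insulin-degrading enzyme screen, cut at about 16% in these data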
HEK293 tox: counter-screen for IDE inhibitors: cytotoxicity in HEK cells; shares compounds with IDE cell inh; HEK293 cytotoxicity, ATP luminescence; inhibition, % at 5.59 µM; 1,200 tested, 28% active; AID 449730; in the data active = inhibition above about 22%
IDE FP artifact: fluorescence interference counter-screen for IDE inhibitors; 30 tested, under 10 active; shares compounds with IDE cell inh; IC50, µM; FP counterscreen for fluorescent artifacts, IDE probe project; call rule not given here
Of the large screens only hits and unclear results are named; the others gave an inactive call (follow-up assays come after a bar, where shown). The list is not random: actives were taken first. Their share in the collection is about 1.1%.

C[n+]1c2n(c3ccccc31)N=C(c1ccc(-c3ccccc3)cc1)CS2	none (no result: HDAC3 inhib)
Cc1ccc(OCC(O)CNC(=O)c2ccccc2C(=O)O)cc1 (stereo not drawn)	none
Cc1cccc(C(=O)Nc2ccnc(-c3cccnc3)n2)c1	IDE cell inh 44 | IDE inh confirm 31 | HEK293 tox inactive
S=C(Nc1ccccc1)Nc1nc2ccccc2n1CCOc1ccc(Br)cc1	IDE cell inh 25.6 | IDE inh confirm inactive | HEK293 tox inactive
O=C(CSc1nc(O)c(Cc2ccccc2)c(=O)[nH]1)Nc1ccccc1	none
CC(OC(=O)C1CCN(c2ccc(C(F)(F)F)cn2)CC1)C(=O)Nc1ccc(S(N)(=O)=O)cc1 (stereo not drawn)	IDE cell inh 18 | IDE inh confirm inactive | HEK293 tox inactive
O=C(C[n+]1cc[nH]c1)c1ccc(Cl)cc1	HDAC3 inhib inconclusive (no result: IDE cell inh)
CC(C)=C(C#N)c1nc2ccccc2s1	IDE cell inh 38 | IDE inh confirm inactive | HEK293 tox inactive
COc1cc(/C=C2/SC(=S)N(c3c(C)n(C)n(-c4ccccc4)c3=O)C2=O)ccc1O	IDE cell inh 17.5 | IDE inh confirm 45.6 | HEK293 tox inactive
COc1ccc(NC(=O)CON=CC(=O)Nc2ccc(C)cc2)c(OC)c1	none
O=C(C1=NN(c2ccccc2)C2C(=O)N(c3ccccc3)C(=O)C12)c1ccccc1 (stereo not drawn)	IDE cell inh 18.7 | IDE inh confirm 23.1 | HEK293 tox inactive
CCCCCCN1C=CC=C/C1=C\C=C(C#N)C#N	IDE cell inh 25 (no result: IDE act) | IDE inh confirm 35 | HEK293 tox inactive
O=C(Nc1ccccc1N1CCOCC1)C1CCN(S(=O)(=O)c2ccccc2F)CC1	none
CC1C/C(=C/c2cccn2C)C(=O)/C(=C/c2cccn2C)C1 (stereo not drawn)	IDE cell inh 39 | IDE inh confirm 94 | HEK293 tox 23
CC(C)C[C@H](NC(=O)NCc1ccc(F)cc1)C(=O)O	none
Cn1c(N)c(-c2ccccc2)c2ccc([N+](=O)[O-])cc2c1=O	IDE cell inh 25 | IDE inh confirm 25 | HEK293 tox 27
COc1ccc(Cl)cc1N1C(=NC(=O)C2CCCCC2)SC2CS(=O)(=O)CC21 (stereo not drawn)	none
COc1cc(N)c(Cl)cc1C(=O)OCC(=O)NCC1CCCCC1	none
CCc1nc(SCC(=O)Nc2nc3c(s2)CCCC3)c2ccccc2n1	IDE cell inh 31 | IDE inh confirm inactive | HEK293 tox inactive
COc1cc(/C=C2\SC(=S)N(C(C(=O)O)c3ccccc3)C2=O)ccc1O (stereo not drawn)	IDE cell inh 64 | IDE inh confirm 174 | HEK293 tox inactive
O=C1/C(=C/c2ccccc2)Nc2ccccc21	IDE cell inh 28 | IDE inh confirm 32 | HEK293 tox inactive
CCOc1ccc(/C=C2/SC(=S)N(C(C(=O)O)c3ccccc3)C2=O)cc1OCC (stereo not drawn)	none (no result: IDE cell inh, LANA-H2B inh, HDAC3 inhib)
C=CC[C@H](CC(=O)N(CCO)Cc1ccccc1)C(=O)NC[C@@H](OC(=O)[C@@H](CC=C)Cc1ccc(F)cc1)c1ccccc1	none
O=C(NN=Cc1c(O)ccc2ccccc12)c1ccc2c(c1)OCO2	IDE cell inh 30 | IDE inh confirm 54 | HEK293 tox 112
CC(C)(C)n1ncc2c(=O)n(Cc3cccc(Cl)c3)cnc21	HDAC3 inhib inconclusive
CCc1cccc(NC(=O)CCCCCC2NC(=O)NC2C)c1 (stereo not drawn)	IDE cell inh 22 | IDE inh confirm inactive | HEK293 tox inactive
C=CC[C@@H](CC(=O)N[C@@H](CO)Cc1ccccc1)C(=O)N[C@@H](COC(=O)[C@@H](CC=C)CC(=O)OC(C)(C)C)Cc1c[nH]c2ccccc12	none (no result: LANA-H2B inh)
Cc1ccc2oc(C(=O)NCc3ncc(C)[nH]3)c(C)c2c1	none
O=C(Nc1ccc(-c2cn3ccsc3n2)cc1)c1ccc(F)c(S(=O)(=O)N2CCOCC2)c1	IDE cell inh 21 | IDE inh confirm inactive | HEK293 tox 58
CCN(CC)S(=O)(=O)c1ccc(N2CCOCC2)c(NC(=O)c2ccc(N3CCCC3=O)cc2)c1	none
CN(C)c1ccc(/C=C(/NC(=O)c2ccccc2)C(=O)NCCN2CCOCC2)cc1	IDE cell inh 17 | IDE inh confirm inactive | HEK293 tox inactive
CCN1C(=O)[C@@H]2Cc3c([nH]c4ccccc34)C(c3ccc(OC)cc3)N2C1=S (stereo partly drawn)	IDE cell inh 41 | IDE inh confirm 20 | HEK293 tox 61
CCc1sc(C(=O)Nc2cccc(-n3cnnn3)c2)cc1C	IDE cell inh 31.7 | IDE inh confirm 18.6 | HEK293 tox inactive
CCOC(=O)/C(=C\C=C1/Sc2ccccc2N1CC)C(C)=O	IDE cell inh 123, HDAC3 inhib inconclusive (no result: LANA-H2B inh) | IDE inh confirm 156 | HEK293 tox 23
Clc1cccc(-c2nnc(SCc3nc4ccccc4[nH]3)n2-c2ccccc2)c1	none (no result: IDE cell inh, LANA-H2B inh, HDAC3 inhib, IDE act) | IDE FP artifact inactive
CCN(CC)c1ccc(C=C(c2nnnn2-c2ccccc2)c2nnnn2-c2ccccc2)cc1	IDE cell inh 32 | IDE inh confirm 30 | HEK293 tox inactive
CN1/C(=C\C=C2/SC(=S)N(CC(=O)O)C2=O)C(C)(C)c2ccccc21	IDE cell inh 132.6 | IDE inh confirm 25.9 | HEK293 tox inactive
COc1cc(C(=O)NCC(=O)NC(C)CCc2ccccc2)cc(OC)c1OC (stereo not drawn)	none
Cc1cc(N2CCCC2)ccc1/C=C1\NC(=S)N(C)C1=O	IDE cell inh 79.2 | IDE inh confirm 115.7 | HEK293 tox inactive
Clc1cccc(-c2nnc(SCc3nc4ccccc4[nH]3)n2Cc2ccco2)c1	IDE cell inh 71 | IDE inh confirm 50 | HEK293 tox inactive | IDE FP artifact inactive
Cc1cccc(C(=O)Nc2ccnc(-c3ccncc3)n2)c1	IDE cell inh 51 | IDE inh confirm 27 | HEK293 tox inactive
CC(C)c1ccc(N2C(=NC(=O)C3CC3)SC3CS(=O)(=O)CC32)cc1 (stereo not drawn)	none
CC(=O)Oc1c(-c2ccco2)oc2ccccc2c1=O	IDE cell inh 77 | IDE inh confirm 104 | HEK293 tox inactive
CC(=O)Oc1ccc2c(c1)cc(C)n2C	none
CCN1CCc2nc3sc(C(=O)N4CCc5ccccc5C4)c(N)c3cc2C1	none
CC1CCN(CCc2nc3cc(NC(=O)NC4CCCCC4)ccc3n2C)CC1	IDE cell inh 19 | IDE inh confirm inactive | HEK293 tox inactive
O=C(Nc1nc(-c2ccc(S(=O)(=O)N3CCCC3)cc2)cs1)c1ccco1	none
C=CCc1cc(/C=C2/NC(=S)NC2=O)cc(OC)c1O	IDE cell inh 36 | IDE inh confirm 88 | HEK293 tox inactive
OC(CNCCc1ccc(C(F)(F)F)cc1)COC(c1ccccc1)c1ccccc1 (stereo not drawn)	none
Cc1ccc2nc(NC(=O)CSc3nc4c(c(=O)n3C)SC(C)C4)sc2c1 (stereo not drawn)	IDE cell inh 25 | IDE inh confirm inactive | HEK293 tox inactive
COc1cc(/C=C/C(=O)c2ccc(NS(=O)(=O)c3ccc(C)cc3)cc2)cc(OC)c1O	IDE cell inh 26.6 | IDE inh confirm 55.9 | HEK293 tox 44.7
O=C(NCC1(N2CCOCC2)CCCCC1)c1cccc(S(=O)(=O)Nc2ccc(F)cc2)c1	none
CCN(C[C@H]1N[C@@](Cc2ccccc2)(C(=O)OC)[C@H]2C(=O)N(C)C(=O)[C@@H]12)C(=O)c1ccccc1	none (no result: LANA-H2B inh)
Cc1ccsc1C(=O)N(CC(C)C)c1c(N)n(Cc2ccccc2)c(=O)[nH]c1=O	none
